Screens (PubChem)
In the library only some 21% were active in any assay of this set; here they are far more common.
Pf growth 96h: inhibits malaria parasite growth, 96 h; P. falciparum luciferase reporter growth, 96 h; Potency, µM (top dose mostly 28.7 µM), without a hit: at the highest dose activity change, negative = inhibition, most hits filed as inhibitors; 320,000 compounds, 6.9% hits; further: potency means the concentration at half of the fitted maximal effect; on the % scale 0 is the no-effect control and ±100 the full control effect
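Parasite growth measured via integrated firefly luciferase reporter in P. falciparum. Infected erythrocytes at 2% hematocrit, 0.05% parasitemia final were treated 96 hours at 37 C under 5% CO2, and luminescence was read.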
NS1 function inh: blocks influenza NS1 protein function; AID 2326; 270,000 compounds, 0.4% hits; Potency, µM (series often up to 46.1 µM), for the others: at the top dose activity, positive = more growth; calls by dose curve; further: potency means the concentration at half of the fitted maximal effect; actives are rising curves; nearly all actives have a fitted effect of over 50% in size
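Recovery from NS1-induced slow growth read by OD600 in budding yeast switched to galactose assay medium (pH 6.0, -URA) at 1:100 dilution. Compound 23 nl per well; the matching strain lacking NS1 serves as control.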
Pf growth 48h: inhibits P. falciparum growth in the first generation, 48 h; P. falciparum luciferase growth in erythrocytes, 48 h; Potency, µM (highest dose often 28.7 µM), for the others: at the top dose activity change, negative = inhibition, most hits filed as inhibitors; 310,000 compounds, 5.9% hits; AID 504832; further: potency means the concentration at half of the fitted maximal effect; on the % scale 0 is the no-effect control and ±100 the full control effect
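A one-generation exposure of luciferase-tagged malaria parasites in RPMI 1640/Albumax erythrocyte culture, 37 C and 5% CO2. Inhibition is inferred from decreased luminescence after adding detection reagent.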
Cycloheximide cs: counter-screen for Shiga toxin inhibitors: cycloheximide protein synthesis inhibition; cell reporter, cycloheximide protein synthesis inhibition counterscreen; 300,000 compounds, 12% hits; max response, %; AID 2314; in the data active means max response mostly above about 13%, no sharp cut-off; inactive means mostly below about 14%; further: read at 38.3 µM for the half of the compounds with a filed dose; 0% is about no effect
Shiga toxin inh: inhibitors of Shiga toxin in Vero cells | Vero cells, Shiga toxin protein synthesis inhibition reporter | inhibition, % at 38.7 µM | 290,000 compounds, 9.2% hits | AID 2315; in the data active means inhibition mostly above about 28%, no sharp cut-off; inactive means mostly below about 43%; further: 0% is about no effect
The depositor's hits bear a star; [ ] = dose if it differs, or a comment. Unless noted, the call rests on the fitted dose curve; in most records, active means well fitted inhibition curve with a large enough effect; inconclusive means small, poorly fitted or top-dose-only effect, or another doubt; inactive means no such curve, though single readings can be large or run the other way.

Results for CSc1nc2ccc3nc(NC(=O)C4COc5ccccc5O4)sc3c2s1 (configuration not stated) ?
Pf growth 96h: inconclusive; NS1 function inh: 13%; Pf growth 48h: -17%; Cycloheximide cs: 5; Shiga toxin inh: 22

Results for CCOC(=O)c1cc(-c2ccc(OC)cc2)n[nH]1 ?
Pf growth 96h: 23%; NS1 function inh: -3%; Pf growth 48h: 55%; Cycloheximide cs: 69*; Shiga toxin inh: 101*

How did CCOC(=O)c1ccc2nc(NC(C)=O)sc2c1 do in these assays?
Pf growth 96h: -1%; Pf growth 48h: 263%; Cycloheximide cs: 48*; Shiga toxin inh: 56

What do the screens show for `CN(C)/N=N/c1nc[nH]c1C(N)=O`?
Pf growth 96h: 6%; Pf growth 48h: -7%

Results for Cc1ccc(NC(=O)c2ccc([N+](=O)[O-])o2)cc1S(=O)(=O)N1CCOCC1 ?
Pf growth 96h: 9.3µM*; Pf growth 48h: 9.3µM*; Cycloheximide cs: 32; Shiga toxin inh: 28

How did CCCN(C#N)c1nc(NCC)nc(NC(C)C)n1 do in these assays?
Pf growth 96h: inconclusive; NS1 function inh: -5%; Pf growth 48h: inconclusive; Cycloheximide cs: -3; Shiga toxin inh: -11

What do the screens show for `COC(=O)c1ccc(NC(=S)NCCc2ccccc2)cc1`?
Pf growth 96h: inconclusive; NS1 function inh: 16%; Pf growth 48h: -9%; Cycloheximide cs: -1; Shiga toxin inh: -3

What do the screens show for `COc1cccc(/C=N/NC(=O)c2ccc([N+](=O)[O-])cc2Cl)c1O`?
Pf growth 96h: 27%; NS1 function inh: -6%; Pf growth 48h: inconclusive; Cycloheximide cs: 17*; Shiga toxin inh: -18

What do the screens show for `Cc1c(NC(=O)COC(=O)C2(c3ccccc3F)CCCC2)c(=O)n(-c2ccccc2)n1C`?
Pf growth 96h: -1%; Pf growth 48h: 0%; Cycloheximide cs: 1; Shiga toxin inh: 24

How did O=C(N/N=C/c1ccc(N2CCOCC2)o1)c1cccc([N+](=O)[O-])c1 do in these assays?
Pf growth 96h: 13%; NS1 function inh: inconclusive; Pf growth 48h: 11%; Cycloheximide cs: 1; Shiga toxin inh: 13

What do the screens show for `COc1ccc(C2c3[nH]c4ccccc4c3C[C@H]3C(=O)N(c4ccccc4C(=O)N4CCC(C(=O)O)CC4)C(=O)N23)cc1` (some centres not stated)?
Pf growth 96h: inconclusive; NS1 function inh: -1%; Pf growth 48h: 12µM*; Cycloheximide cs: -3; Shiga toxin inh: -1

Results for CCOc1cc(-c2c(C#N)c(N)nc3c2CCCC3C)ccc1O (configuration not stated) ?
Pf growth 96h: 2.9µM*; NS1 function inh: -33%; Pf growth 48h: -24%; Cycloheximide cs: -2; Shiga toxin inh: -14

How did Cc1ccc(S(=O)(=O)Nc2ccc(O)c3cccnc23)cc1 do in these assays?
Pf growth 96h: 9.3µM*; NS1 function inh: 12%; Pf growth 48h: 6.6µM*; Cycloheximide cs: -3; Shiga toxin inh: 4

Results for COc1ccc2cc1Oc1ccc(cc1)CC1c3c(cc(OC)c4c3Oc3cc5c(cc3O4)CCNC5C2)CCN1C (configuration not stated) ?
Pf growth 96h: 0.33µM*; NS1 function inh: 0%; Pf growth 48h: 0.52µM*; Cycloheximide cs: -6; Shiga toxin inh: -22

How did O=C(Nc1ccc(C(F)(F)F)cc1)c1ccccc1Br do in these assays?
Pf growth 96h: -13%; Pf growth 48h: 82%; Cycloheximide cs: 49*; Shiga toxin inh: 108*

Results for O=C(CSc1nnnn1-c1ccc(F)cc1)c1ccc(O)c(O)c1 ?
Pf growth 96h: inconclusive; Pf growth 48h: -25%; Cycloheximide cs: 38*; Shiga toxin inh: 58

How did C=CCN1C(=O)CN=C1Nc1ccc(F)cc1 do in these assays?
Pf growth 96h: inconclusive; NS1 function inh: -6%; Pf growth 48h: 10µM*; Cycloheximide cs: -1; Shiga toxin inh: -1

What do the screens show for `Cc1ccc2c(c1)cc(CN(Cc1ccco1)C(=O)COc1ccccc1)c1nnnn12`?
Pf growth 96h: -20%[5.75 µM]; NS1 function inh: -12%; Pf growth 48h: inconclusive; Cycloheximide cs: 26*; Shiga toxin inh: 65*

What do the screens show for `Cc1cccc2[nH]c3c(N4CC=C(c5ccc(F)cc5)CC4)ncnc3c12`?
Pf growth 96h: inconclusive; NS1 function inh: -44%; Pf growth 48h: 10µM*; Cycloheximide cs: 2; Shiga toxin inh: -4

Results for NC(=O)NC(=O)CSc1nc2sc(-c3ccccc3)cc2c(=O)n1-c1ccccc1 ?
Pf growth 96h: 39%[5.75 µM]; Pf growth 48h: 17%; Cycloheximide cs: 11*; Shiga toxin inh: 20

How did O=C(O)CCn1c(C2CCCCC2)nc2ccccc21 do in these assays?
NS1 function inh: -3%; Pf growth 48h: 1%; Cycloheximide cs: -2; Shiga toxin inh: -10

How did O=C(NCc1cccnc1)/C(=C\c1ccc(-c2cccc(Cl)c2)o1)S(=O)(=O)c1ccccc1 do in these assays?
Pf growth 96h: inconclusive; NS1 function inh: -14%; Pf growth 48h: 9.3µM*; Cycloheximide cs: -13; Shiga toxin inh: -14

What do the screens show for `CC(C)(C)c1cc(Br)c(O)c(N=Nc2ccc(S(=O)(=O)N3CCOCC3)cc2)c1`?
Pf growth 96h: 10µM*; Pf growth 48h: 12µM*; Cycloheximide cs: -4; Shiga toxin inh: -3

What do the screens show for `Cc1ccc(-c2ccccc2NC(=O)CCl)o1`?
Pf growth 96h: inconclusive; NS1 function inh: -30%; Pf growth 48h: inconclusive; Cycloheximide cs: 16*; Shiga toxin inh: 51

How did CSc1ccc(/C=N/NC(=O)c2ccc(O)cc2)cc1 do in these assays?
Pf growth 96h: inconclusive; NS1 function inh: -12%; Pf growth 48h: 135%; Cycloheximide cs: 46*; Shiga toxin inh: 102*

How did COc1cccc(C(C(=O)NC(C)(C)C)N(C(=O)CCC(=O)Nc2cc(C)on2)C(C)(C)C)c1OC (configuration not stated) do in these assays?
Pf growth 96h: -26%; NS1 function inh: -4%; Pf growth 48h: inconclusive; Cycloheximide cs: -3; Shiga toxin inh: 3

Results for NC(=O)c1ccsc1NC(=O)CSc1nnc(Nc2ccccc2)s1 ?
Pf growth 96h: inconclusive; NS1 function inh: 15%; Pf growth 48h: inconclusive; Cycloheximide cs: 14; Shiga toxin inh: -1

How did CC(C)(C)n1cnc2cc(NCc3ccccc3O)ccc21 do in these assays?
Pf growth 96h: inconclusive; NS1 function inh: -6%; Pf growth 48h: -3%; Cycloheximide cs: 49*; Shiga toxin inh: 66*

Results for O=C(O)/C(=C\c1ccc(Cl)cc1)c1ccc(F)cc1 ?
Pf growth 96h: 6%; NS1 function inh: -4%; Pf growth 48h: 0%; Cycloheximide cs: -1; Shiga toxin inh: 24

How did O=C(CN1C(=O)NC2(CCCC2)C1=O)Nc1ccc(C(F)(F)F)cc1 do in these assays?
Pf growth 96h: 46%; NS1 function inh: 4%; Pf growth 48h: 12%; Cycloheximide cs: -4; Shiga toxin inh: 36

Results for O=C(O)c1cccc(NC(=O)c2ccccc2)c1 ?
NS1 function inh: 16%
